Source: the supplement of paper PMC4166925
± gives the standard deviation of the averaged measurements. Over roughly 33,000 sequences, “E-score (dimensionless, -0.5 to 0.5)” has its median near -0.046; the highest 2% begin near 0.36. This is one part of a sample in which the highest values are shown more often than they occur.

tested on: T1, SpTbr T-box DNA-binding domain (GST fusion); assay: PBM E-score of 8-mer (E-score (dimensionless, -0.5 to 0.5)); Tbr is Tbrain of the sea star Patiria miniata (Pm) or the sea urchin Strongylocentrotus purpuratus (Sp); higher = stronger binding preference; conditions: the construct has about 5 more residues each side
T1 sequence: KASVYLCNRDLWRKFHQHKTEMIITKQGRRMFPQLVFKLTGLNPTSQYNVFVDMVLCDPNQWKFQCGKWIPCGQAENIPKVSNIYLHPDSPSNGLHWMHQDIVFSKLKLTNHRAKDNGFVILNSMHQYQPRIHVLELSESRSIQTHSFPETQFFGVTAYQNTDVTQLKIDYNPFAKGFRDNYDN
How it was run: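 Each ungapped 8-mer received an enrichment E-score from the Universal PBM Analysis Suite, averaged over duplicate arrays. The proteins were Tbr T-box DNA-binding domains, covering the whole T-box plus about five flanking residues, fused to GST and expressed in BL21 E. coli at 20 °C before glutathione affinity purification. Universal Agilent oligonucleotide arrays were made double-stranded by primer extension and incubated with 200 nM protein in PBS (pH 7.5). The arrays were then scanned and quantified, and every 8-mer was scored from probe intensities.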

Sequence	PBM E-score of 8-mer
CTCACATA	0.157 ± 0.034
CCTCGCAC	0.396 ± 0.032
ACGTTCAC	0.369 ± 0.0053
AGACTCTC	-0.0738 ± 0.045
CACCTCGC	0.439 ± 0.012
CCACATCC	-0.0299 ± 0.14
CGTGGGAC	0.0261 ± 0.0086
CTTCGCAA	0.341 ± 0.029
CGCAACAC	0.306 ± 0.024
CTGAAAGC	-0.193 ± 0.033
AACAATGC	-0.018 ± 0.0069
GCAAAAAA	-0.111 ± 0.022
GAGTTGGA	-0.0967 ± 0.023
AGGTGGCA	0.432 ± 0.015
GACCTTAA	-0.188 ± 0.0048
CGATGTCA	0.1339 ± 0.00055
ATGGTGCG	0.206 ± 0.037
ACGGACAT	-0.0905 ± 0.036
ACAGTGTA	0.0565 ± 0.017
AAGTGACT	0.0603 ± 0.012
ATGTGGAA	0.0153 ± 0.034
CCTATCGA	0.042 ± 0.12
TCCAATAA	-0.0798 ± 0.025
CGTGTCAC	0.362 ± 0.034
GGATCCAC	-0.00958 ± 0.069
TAACCAGA	-0.055 ± 0.015

Sequence	PBM E-score of 8-mer
ATTTCGCC	-0.0532 ± 0.044
CCCATCAC	0.189 ± 0.031
GGTGACAC	0.4606 ± 0.0026
TCTCGAAA	-0.0659 ± 0.035
GCACCCGC	0.305 ± 0.035
GTCAATAA	0.129 ± 0.034
AATCTGAG	0.0009 ± 0.0013
CAGAATGC	0.0116 ± 0.023
AGGAGGTG	0.391 ± 0.03
GCGTGTGA	0.399 ± 0.0074
AGCCACAC	0.311 ± 0.049
GTGTAAAC	0.367 ± 0.02
CACCCCCC	0.184 ± 0.003
ACACCCCC	0.363 ± 0.015
AATGACAC	0.3799 ± 0.0026
ACTGCTGC	-0.0667 ± 0.011
ATTGTGAG	0.25 ± 0.035
AGCTAACT	-0.27 ± 0.067
CACCTCTC	0.421 ± 0.022
GCCACGAA	0.00399 ± 0.009
ATGCCTGC	-0.295 ± 0.061
AATGGCTG	-0.183 ± 0.012
GGATAGAC	-0.202 ± 0.041
AATTCACG	0.345 ± 0.01
CTCGCACC	0.451 ± 0.016
CCACCCGC	0.105 ± 0.028

Sequence	PBM E-score of 8-mer
ATCACCCC	0.232 ± 0.013
CTCTCACA	0.3477 ± 0.0025
ACTGACTC	0.0022 ± 0.0015
AACACACC	0.326 ± 0.0067
CTCACCTA	0.385 ± 0.014
GTATTGAC	-0.0627 ± 0.015
GTCACCGA	0.0907 ± 0.0094
CCGCCTCG	-0.0478 ± 0.058
AACCTGGC	0.0794 ± 0.017
GACTGTGC	-0.124 ± 0.033
GGTGATAC	0.221 ± 0.028
GTTCAATA	-0.174 ± 0.0066
ACGTGTGG	0.416 ± 0.00045
AGGAGAGG	-0.247 ± 0.019
CCTGTGCG	0.125 ± 0.025
CTGAGAAA	-0.0469 ± 0.13
CGCTGGCC	-0.032 ± 0.027
CCATAAGG	-0.0717 ± 0.0012
AAACACCT	0.442 ± 0.015
AGAGGAGC	-0.0105 ± 0.083
CAGAGTTC	-0.129 ± 0.032
AACGTGCG	0.32 ± 0.0051
GTCGCACA	0.3754 ± 0.0036
CCTTCCGC	0.168 ± 0.062
GCGCACCA	0.00307 ± 0.052
ACGACACT	0.257 ± 0.0054

Sequence	PBM E-score of 8-mer
ACTAGGTG	0.403 ± 0.012
CATGTGTC	0.3458 ± 0.0021
ACCAACGA	0.102 ± 0.0046
ATACAGAC	-0.0432 ± 0.019
AGCATAAT	-0.177 ± 0.0018
ACCGACAA	-0.0797 ± 0.034
CCGCAAAG	-0.233 ± 0.015
AACACCGG	0.118 ± 0.015
GTTGTGAA	0.4 ± 0.015
AGGAAAAT	-0.182 ± 0.018
AAAAGGTA	-0.207 ± 0.011
AAATTCTG	-0.136 ± 0.06
GATTTTGA	-0.0555 ± 0.0057
ACACTTCT	0.383 ± 0.035
CAGACCTG	-0.0842 ± 0.0016
AATGCGTG	0.253 ± 0.028
GCGGAGAA	0.059 ± 0.053
ACGGCGTG	0.232 ± 0.0069
GTTGTCTA	-0.123 ± 0.027
GGTGAAAC	-0.0179 ± 0.017
ACTCAAGC	-0.127 ± 0.023
GACGTTCC	-0.197 ± 0.016
CGTCCTGC	-0.234 ± 0.0096
CACACATA	0.3998 ± 0.0028
ACCCCCTG	0.0826 ± 0.062
ACGAACCG	0.192 ± 0.063

Sequence	PBM E-score of 8-mer
AATGTTAT	0.0346 ± 0.014
AACTCTTG	-0.0545 ± 0.035
AAAGCAGT	-0.167 ± 0.049
CTACGCGA	0.0131 ± 0.01
GCTTATCC	0.125 ± 0.027
GCGCGATA	0.288 ± 0.014
ACGCGAAC	0.276 ± 0.003
ACGACAAC	0.2279 ± 0.0012
AAGCGTGT	0.288 ± 0.012
TAGTGTGA	0.453 ± 0.011
CGTGTCTA	0.135 ± 0.05
GCACACGA	-0.113 ± 0.11
ACCTTAGA	0.0853 ± 0.026
GGTGCGAC	0.452 ± 0.0081
CTTCGCTC	-0.00285 ± 0.036
AAGAGAGA	-0.141 ± 0.03
CGGTGGGA	0.00775 ± 0.037
ACATGGGG	-0.06449 ± 0.00059
ATAGGGAG	-0.00632 ± 0.036
GGTGTAGA	0.35 ± 0.009
ACTGTCAT	0.196 ± 0.032
GGTGCATA	0.0222 ± 0.011
GCCGTTTA	0.0646 ± 0.08
GAGTGTCA	0.4478 ± 0.0016
CACCTTAG	0.401 ± 0.04
TCACACGA	0.387 ± 0.0091

Sequence	PBM E-score of 8-mer
ACTCAATC	-0.0092 ± 0.032
CCCCTTTC	-0.132 ± 0.052
TCAAGGAA	-0.0393 ± 0.033
CACCTAGC	0.40555 ± 0.00015
ATCGCGCG	0.337 ± 0.004
TGTGTCAA	0.398 ± 0.011
GCTGTGAC	0.161 ± 0.042
TAGTGGGA	-0.0317 ± 0.03
ATCTCCAC	0.0376 ± 0.0077
GATGCGAA	0.202 ± 0.066
TAGGGCGA	-0.00769 ± 0.086
GACCTACA	-0.0944 ± 0.046
GCTACCTA	-0.0771 ± 0.051
GAACACCA	0.104 ± 0.014
AGATGTCC	-0.309 ± 0.003
TACGCCTA	0.0945 ± 0.018
TACCGGAA	-0.116 ± 0.02
GAAGGTAC	-0.239 ± 0.019
CAACACCA	0.37255 ± 7.8e-05
CGGCGACA	0.296 ± 0.018
GCGCGAGA	0.3663 ± 0.0029
AGGTGACG	0.453 ± 0.0078
AGCAACAG	-0.0121 ± 0.0042
TAGATCCA	-0.288 ± 0.061
CGCAGCAC	0.0169 ± 0.017
ACGGTTAC	-0.0916 ± 0.0079

Sequence	PBM E-score of 8-mer
GCCACCCC	0.181 ± 0.081
ATCACCTG	0.304 ± 0.022
ATTAGCAC	0.368 ± 0.038
TACCTCAA	-0.13 ± 0.045
AGATGTTG	0.0448 ± 0.039
AAGTGTCG	0.425
ATCTCCGG	0.0811 ± 0.031
GTAGAAAA	-0.0889 ± 0.057
ACACCACT	0.269 ± 0.02
AACCACTG	-0.317 ± 0.011
GACACCAC	0.367 ± 0.039
ACACCGGT	0.246 ± 0.055
CGGAGCCA	-0.164 ± 0.067
AGGTGTGC	0.445 ± 0.014
CGCGCGGC	0.208 ± 0.04
AGTGCCAC	0.25 ± 0.013
AAGTGTCA	0.46288 ± 2.8e-05
CTTTCGCC	-0.043 ± 0.078
CAAGCTTC	-0.215 ± 0.013
ACAACGAT	-0.00065 ± 0.016
GACCTTTA	-0.242 ± 0.0044
